From PubChem
BAZ2B inh: blocks human BAZ2B | AID 504333 | Potency, µM (highest dose often 114 µM), for the others: at the top dose activity change, negative = inhibition, usual class: inhibitors | AlphaScreen BAZ2B-H3K14Ac peptide displacement | 360,000 compounds, 4.4% hits; also: % is scaled to controls: 0 for no effect and ±100 for the full control effect; nearly all actives have a fitted effect of over 60% in size
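Protein-peptide AlphaScreen: BAZ2B 50 nM, b-H3K14Ac 50 nM, 1x PBS pH 7.4 + 0.01% Tween-20. Preincubation 30 min RT; cpd 30 min RT (top 110 uM); beads 20 min RT, light-protected.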
L3MBTL1 inh: L3MBTL1 (human) inhibition. Q9Y468. AlphaScreen L3MBTL1–H3K9me1 peptide binding. Potency, µM (top dose mostly 57.1 µM), for inactives: at the top dose activity, negative = inhibition, hits mostly inhibitors. 230,000 compounds, 0.66% hits; also: % is scaled to controls: 0 for no effect and ±100 for the full control effect; nearly all actives have a fitted effect of over 60% in size
Target sequence (Q9Y468 whole entry, looked up): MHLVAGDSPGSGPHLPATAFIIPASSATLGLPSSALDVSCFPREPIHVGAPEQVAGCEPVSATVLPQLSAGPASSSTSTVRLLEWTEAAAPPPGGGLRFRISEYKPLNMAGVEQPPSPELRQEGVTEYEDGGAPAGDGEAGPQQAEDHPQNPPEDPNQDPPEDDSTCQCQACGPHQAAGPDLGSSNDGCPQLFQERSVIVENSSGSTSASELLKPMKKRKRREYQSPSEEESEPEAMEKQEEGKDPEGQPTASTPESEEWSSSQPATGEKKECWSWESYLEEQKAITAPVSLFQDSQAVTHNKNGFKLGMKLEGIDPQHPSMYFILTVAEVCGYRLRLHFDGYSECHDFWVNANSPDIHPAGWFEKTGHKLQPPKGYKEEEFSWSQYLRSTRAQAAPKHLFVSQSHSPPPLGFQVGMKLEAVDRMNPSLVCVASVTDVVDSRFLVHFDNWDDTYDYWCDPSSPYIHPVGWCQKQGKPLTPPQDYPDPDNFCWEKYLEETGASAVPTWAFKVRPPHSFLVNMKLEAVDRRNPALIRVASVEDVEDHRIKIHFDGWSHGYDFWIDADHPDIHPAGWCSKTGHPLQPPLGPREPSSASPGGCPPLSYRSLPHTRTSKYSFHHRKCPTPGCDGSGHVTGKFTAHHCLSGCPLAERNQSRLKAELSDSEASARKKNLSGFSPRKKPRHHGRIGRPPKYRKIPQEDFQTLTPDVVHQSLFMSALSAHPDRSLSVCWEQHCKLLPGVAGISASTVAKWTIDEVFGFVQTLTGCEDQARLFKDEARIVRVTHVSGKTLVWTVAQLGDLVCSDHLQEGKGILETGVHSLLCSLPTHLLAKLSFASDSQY
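AlphaScreen proximity signal between nickel-chelate acceptor and streptavidin donor beads (final 10 ug/mL) reports binding of 50 nM L3MBTL1 to 75 nM biotin-H3 K9me1 peptide; complex incubated with compounds 30 min at room temperature; cefsulodin titration as control.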
JMJD2A Tudor inh: blocks the human JMJD2A Tudor domain; O75164; AlphaScreen JMJD2A-Tudor / H3K4me3 peptide binding; Potency, µM (highest dose often 114 µM), for inactives: at the top dose activity change, negative = inhibition, usual class: inhibitors; 390,000 compounds, 4.4% hits; AID 504339; also: % is scaled to controls: 0 for no effect and ±100 for the full control effect; nearly all actives have a fitted effect of over 50% in size
HP1b chromo inh: blocks HP1-beta chromodomain binding to methylated histone tails; AlphaScreen HP1-beta / biotin-H3K9me3 peptide binding; P83916; Potency, µM (top dose mostly 114 µM), for the others: at the top dose activity change, negative = inhibition, actives largely listed as inhibitors; 390,000 compounds, 0.56% hits; also: nearly all actives have a fitted effect of over 70% in size
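AlphaScreen: HP1-beta (50 nM) preformed 30 min with biotin-H3(1-18)K9me3 peptide (50 nM) in PBS pH 7.4, 0.01% Tween-20. Compound added for 30 min at RT, then streptavidin donor/nickel chelate acceptor beads (10 ug/mL) for 30 min.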
G9a inh: blocks human histone lysine methyltransferase G9a. Q96KQ7. G9a H3K9 monomethylation, AlphaScreen, 2 h. Potency, µM (titrated, usually from 102 µM), for the others: at the top dose activity, negative = inhibition, hits mostly inhibitors. 350,000 compounds, 8.8% hits. AID 504332; also: % is scaled to controls: 0 for no effect and ±100 for the full control effect; nearly all actives have a fitted effect of over 75% in size
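AlphaScreen detection with an anti-monomethyl H3K9 antibody quantified product after a 2 h room-temperature reaction containing 500 nM biotinylated H3K9 peptide, 20 µM SAM and 20 nM enzyme, which had been preincubated 15 min with compound.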
* hit, by the source's call; ? = inconclusive; nt = no result given; [ ] = another dose, or the depositor's remark. Sampled rows, rich in hits. Any-hit rate of the full collection: about 11%. Calls follow the shape of the dose curve; as a rule, active = well fitted inhibition curve with a large enough effect; inconclusive = small, poorly fitted or top-dose-only effect; inactive = no such curve, though single readings can be large or run the other way. Potency is read from the fitted curve at half-maximal effect.

SMILES	BAZ2B inh	L3MBTL1 inh	JMJD2A Tudor inh	HP1b chromo inh	G9a inh
N#Cc1c(Nc2ccccc2)sc(C(=O)c2ccc(F)cc2)c1N	-29.2%	-4.0%	-19.7%	30.8%	?
CC(Oc1ccccc1)C(=O)Nc1ccc(OCc2cc(=O)n3ccsc3n2)cc1 (stereo not given)	-3.3%	nt	-17.5%	16.9%	-7.4%[59 µM]
COc1ccc(/C=C/C(=O)Nc2ccccc2)cc1OC	-14.8%	1.6%	-6.5%	29.4%	-34.6%
CCn1ccc2cc(OC)ccc2c1=S	-0.8%	12.0%	-27.3%	6.6%	nt
CCCCOc1ccc(C(=O)NCC2(N3CCN(C)CC3)CCCCC2)cc1	-11.9%	nt	-15.9%	23.0%	-37.6%[59 µM]
Cc1ccc(NC(=O)CSCC#N)cc1	4.3%	nt	4.6%	22.6%	50.1µM*
CC(=O)c1cccc(NC(=O)CN2CCN(Cc3ccccc3)CC2)c1	?	-7.8%	0.794µM*	?	7.08µM*
O=C1CCN(CCc2ccccc2)CCN1C(CSc1ccc(Br)cc1)c1ccccc1 (stereo not given)	nt	nt	?	22.6%	nt
O=[N+]([O-])c1ccc(S(=O)(=O)CC(CN2CCOCC2)N2CCOCC2)cc1 (stereo not given)	14.4%	-8.9%	-5.0%	29.9%	56.2µM*
Cc1ccc(S(=O)(=O)NN2C(=O)/C(=C/c3cccc(F)c3)SC2=S)cc1	?	nt	-32.0%	2.4%	20.1%[0.501 µM]
CN1CCN(C(=O)CCCN2C(=O)/C(=C/c3ccccc3)SC2=S)CC1	?	nt	?	-38.3%	?
COc1cc2c(cc1OC)C1O[C@](CCCCN3C(=O)c4ccccc4C3=O)(C2)Oc2c1c(=O)oc1ccccc21	7.8%[22.9 µM]	nt	nt	nt	nt
O=C(O)CC1NCCc2ccccc21 (stereo not given)	-11.6%	3.3%	-8.1%[11.4 µM]	13.4%	-33.3%[59 µM]
N#C/C(=C\c1ccc(OCc2ccc(Cl)cc2)cc1)C(=O)Nc1cccc(C(=O)O)c1	56.2µM*	nt	?	9.9%	?
CCOc1ccc(CN2CCN(S(=O)(=O)c3ccc(NC(C)=O)cc3)CC2)cc1	25.1µM*	-6.4%	7.94µM*	35.5µM*	22.4µM*
CCc1ccc(C(=O)c2cnc3ccc(F)cc3c2S(=O)(=O)c2ccccc2)cc1	?	nt	-34.5%	-1.4%	?
Cc1ccc(-n2ncc(C(=O)NCCc3ccsc3)c2C2CCN(C(=O)OC(C)(C)C)CC2)c(C)c1	0.3%[57.1 µM]	nt	-30.4%	24.4%	-28.4%[59 µM]
COc1ccc(OC)c(NC(=O)Cn2c(=O)c3cccn3c3ccccc32)c1	-6.4%	nt	-19.4%	0.4%	-10.9%[59 µM]
CCC(C(=O)OC)n1cnc2c(cnn2-c2ccc(F)cc2)c1=O (stereo not given)	3.2%	nt	1.7%	38.2%	1.4%[59 µM]
CCCCN1C(=O)/C(=C/C=C2/CC(C)(C)CN2C)SC1=S	8.91µM*	-8.7%	?	?	?
Cn1c(SCC(=O)N2CCOCC2)ncc(C(=O)Nc2ccc(F)cc2)c1=O	-0.4%	nt	-14.0%	9.5%	9.7%[59 µM]
Cc1ccccc1-n1c(N)c(C(=O)Nc2ccc(F)cc2)sc1=S	-4.4%	6.7%	-13.3%	-11.4%	11.2µM*
Cc1cc(CC(=O)O)c2oc(-c3ccoc3)cc(=O)c2c1	nt	nt	89.1µM*	-20.3%	nt
O=C(O)c1ccc(-n2cccc2/C=N\NC(=O)c2cc3cc(Br)ccc3o2)cc1	7.94µM*	nt	22.4µM*	44.7µM*	14.1µM*
CCn1ccnc1CNC(=O)CC1C(=O)NCCN1CC(c1ccccc1)c1ccccc1 (stereo not given)	-0.7%	1.7%	-17.4%	30.2%	nt
SMILES	BAZ2B inh	L3MBTL1 inh	JMJD2A Tudor inh	HP1b chromo inh	G9a inh
N#C/C(=C\c1cccnc1)C(=O)Nc1ccccc1	11.5%	10.2%	0.0%	20.5%	-13.7%
Cc1ccc(CN2C(=O)C3CCCN3c3ccc(S(=O)(=O)N4CCOCC4)cc32)cc1 (stereo not given)	-5.6%	-3.0%	nt	nt	12.6µM*
CC(=O)N1CCc2cc(CNC(=O)Cc3ccc(F)cc3)ccc21	-10.8%	nt	-22.7%	5.8%	10.4%[59 µM]
CCOc1ccccc1CN1CCNC(=O)C1CC(=O)N(C)C1CCOCC1 (stereo not given)	-10.2%	nt	-5.5%	30.9%	?
c1ccc(Cn2nnnc2C(c2ccccc2)N2CCN(c3nc4ccccc4s3)CC2)cc1 (stereo not given)	nt	-0.5%	1.0%	33.9%	1.7%[59 µM]
CC1CCc2onc(C(=O)N3CCN(c4cccc(C(F)(F)F)c4)CC3)c2C1 (stereo not given)	24.0%[57.1 µM]	nt	32.4%	57.8%	16.8%[59 µM]
CC(C)(C)/C(O)=C/c1nc2cc(Cl)ccc2oc1=O	-25.3%	-1.8%	?	22.7%	44.7µM*
CN(C)CCCNC(=O)c1ccc(/C=N/O)nc1	10.3%	17.8%	1.41µM*	-31.0%	-4.8%
CSc1ccc(C(=S)N2CCN(Cc3ccccc3)CC2)cc1	?	nt	?	-35.6%	31.6µM*
CCCOc1ccc(/C=N/Nc2cccc([N+](=O)[O-])c2)c(O)c1	11.0%	-3.5%	-10.1%	18.3%	?
COc1ccc(C(=O)N2CCN(c3nc(C4CC4)nc4sc(C)c(C)c34)CC2)cc1	?	nt	?	-20.3%	39.8µM*
CC(C)N1CCc2[nH]c(=S)[nH]c(=O)c2C1	16.0%	44.3%	?	1.1%	39.8µM*
Cc1ccnc(SCC(=O)N2CCc3ccccc3C2)n1	-27.3%	-5.6%	-8.3%	-5.2%	39.8µM*
CC(=O)Nc1ccc(SCC(=O)c2cc(C)ccc2C)cc1	-37.2%	nt	-0.7%	31.9%	?
CCc1ccc(NC(=O)C(=O)NCC(c2cccnc2)N2CCN(C)CC2)cc1 (stereo not given)	44.7µM*	nt	56.2µM*	17.3%	15.8µM*
